Experimental findings from the supplement of paper PMC11219838 are described below.

A number with no mark means an inactive call.

In this assay the test system is Caenorhabditis elegans L1 (N2). In words: survival and reproduction score of C. elegans L1 (0: 0-10 living worms, 1: 11-20, 2: 21-50, 3: >50, 4: overgrown) (score 0-4); higher = more worms, less nematicidal, active = 1 or less; extreme values may be limits of the assay. The following applies: 60 µM; 6 days; temperature: 20 °C. Summed up: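 Worm survival and reproduction were recorded as an ordinal score of living worms per well, read under a dissection microscope. Each 96-well well held about 20 synchronized C. elegans N2 L1s with E. coli HB101 in liquid NGM and compound at 60 µM final (0.6% v/v DMSO), sealed and shaken at 200 rpm, 20 °C, for 6 days. Scores ranged from 0 (0–10 worms) to 4 (overgrown, starved) and were the mean of two biological replicates.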
For the compound `Cc1ccc(OC(C)c2nc(-c3ccc4c(c3)OCO4)no2)cc1C` (centres undefined), the “survival and reproduction score” value is 4.

With `c1ccc(COc2cccc(-c3nc(-c4ccccn4)no3)c2)cc1`, the “survival and reproduction score” value was 4. As for `COc1ccc(-c2noc(-c3cccc(F)c3)n2)cc1`, the figure is 4. As for `Cc1c(C(=O)CSc2nnc(-c3ccccc3)o2)c2ccccc2n1C`, the “survival and reproduction score” value was 4.

Consider `Cc1ccc(-c2nnc(SCc3ccccc3C#N)o2)cc1`, for which the “survival and reproduction score” value is 4.

Consider `Fc1cccc(Cl)c1CSc1nnc(-c2ccccc2Cl)o1`, for which the “survival and reproduction score” value is 4.

For the compound `Cc1cccc(-c2noc(COc3ccc(Cl)cc3C)n2)c1`, the “survival and reproduction score” value is 4.

With `Cc1cc(OCc2nc(-c3ccncc3)no2)cc(C)c1Br`, the “survival and reproduction score” value is 4. For `CCSc1nnc(-c2ccc(Cl)cc2)o1`, the “survival and reproduction score” value was 0 (active). As for `CCCOc1ccc(-c2ccc(-c3nc(-c4cccnc4)no3)cc2)cc1`, the “survival and reproduction score” value was 4. Turning to `CCOc1ccc(-c2nc(-c3ccccc3C)no2)cc1`, the “survival and reproduction score” value is 4. In the case of `Brc1ccc(-c2noc(COc3ccccc3)n2)cc1`, the “survival and reproduction score” value was 4. As for `COc1cccc(-c2noc(COc3ccccc3C)n2)c1`, the figure is 4; as for `COc1ccc(-c2nnc(SCC(=O)Nc3ccc(Cl)cc3C)o2)cc1`, 4. As for `Cc1ccc(-c2nc(-c3ccccc3Cl)no2)cc1`, the figure is 4. Turning to `Cc1ccc(-c2noc(COc3ccc(Cl)c(C)c3)n2)cc1`, the “survival and reproduction score” value is 4.

With `Fc1ccc(-c2noc(-c3ccc(Cl)cc3)n2)cc1`, the “survival and reproduction score” value is 1 (active).

Regarding `Fc1ccc(-c2nc(-c3ccc(Cl)cc3)no2)cc1`, the “survival and reproduction score” value is 4. `Cc1ccc(-c2noc(COc3cc(C)ccc3C)n2)cc1`: the “survival and reproduction score” value is 4. In the case of `COc1cccc(NC(=O)c2ccccc2-c2nc(-c3ccccc3Cl)no2)c1`, the “survival and reproduction score” value is 4.

On to `Cc1cc(OCc2nc(-c3ccccn3)no2)cc(C)c1Cl`, for which the “survival and reproduction score” value is 4. With `CCOc1cc(-c2nc(-c3ccc(C)nc3OC)no2)cc(OCC)c1OCC` the figure was 4; with `Cc1ccc(-c2noc(-c3ccccc3C(=O)N3CCC(C)CC3)n2)cc1`, 4; with `Cc1ccccc1CSc1nnc(-c2ccco2)o1`, 0 (active). For the compound `Cc1cccc(OCc2nc(-c3ccc(-n4cccc4)cc3)no2)c1`, the “survival and reproduction score” value was 4.

As for `Brc1ccc(CSc2nnc(-c3cccnc3)o2)cc1`, the “survival and reproduction score” value is 4.

As to `CCc1ccc(NC(=O)CSc2nnc(-c3ccco3)o2)cc1`, the “survival and reproduction score” value is 4. As to `COc1ccccc1-c1noc(-c2ccc(C(C)(C)C)cc2)n1`, the “survival and reproduction score” value is 4. In the case of `COc1ccc(Br)cc1-c1noc(-c2ccncc2)n1`, the “survival and reproduction score” value was 4. As for `Clc1cc(Br)ccc1OCc1nc(-c2ccncc2)no1`, the figure is 4; as for `Cc1cc(OCc2nc(-c3ccccc3)no2)cc(C)c1Cl`, 4; as for `Cc1ccc(-c2nc(-c3cccc(C(F)(F)F)c3)no2)cc1`, 3.5. As for `Clc1ccc(-c2noc(-c3ccc4c(c3)OCCO4)n2)cc1`, the figure is 4. Take `O=C(CSc1nnc(-c2ccccc2Cl)o1)NCc1ccccc1`: the “survival and reproduction score” value is 4.

Turning to `CCCSc1nnc(-c2ccc(Cl)cc2Cl)o1`, the “survival and reproduction score” value was 0 (active). As for `O=C(CSc1nnc(-c2ccc(Cl)cc2)o1)Nc1nccs1`, the figure is 4. With `Clc1ccc(SCc2nc(-c3ccccc3)no2)cc1` the figure was 0 (active); with `Cc1ccc(C(=O)CSc2nnc(-c3ccco3)o2)o1`, 4. In the case of `CC(C)CCC(=O)Nc1ccccc1-c1nc(-c2ccccn2)no1`, the “survival and reproduction score” value was 2.
